# SMARCA2 activ – activators of SMARCA2 function; activation, % at 9.1 µM; 370,000 compounds, 1% hits; MG213 cells, MMTV-luciferase reporter, dexamethasone, overnight; AID 652017; in the data active means activation above about 7.8%
# bovine MsrA act – activates bovine MsrA enzyme; 360,000 compounds, 0.3% hits; purified bovine MsrA, absorbance read-out; activation, % at 10.6 µM; in the data active means activation above about 7.5%
# ABCB6 inh MLPCN – blocks the human ABCB6 transporter; 360,000 compounds, 0.19% hits; Q9NP58; AID 602162; fluorescence ratio to DMSO, % at 10 µM; K562-ABCB6 porphyrin accumulation, flow cytometry, 1 h; active compounds read low;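 active means fluorescence ratio to DMSO below 75%, the collection mean minus 3 SD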;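 further: signal is porphyrin accumulated inside mitochondria; lower ratio means ABCB6 inhibition with less porphyrin fluorescence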
# Target sequence (Q9NP58 whole entry, looked up): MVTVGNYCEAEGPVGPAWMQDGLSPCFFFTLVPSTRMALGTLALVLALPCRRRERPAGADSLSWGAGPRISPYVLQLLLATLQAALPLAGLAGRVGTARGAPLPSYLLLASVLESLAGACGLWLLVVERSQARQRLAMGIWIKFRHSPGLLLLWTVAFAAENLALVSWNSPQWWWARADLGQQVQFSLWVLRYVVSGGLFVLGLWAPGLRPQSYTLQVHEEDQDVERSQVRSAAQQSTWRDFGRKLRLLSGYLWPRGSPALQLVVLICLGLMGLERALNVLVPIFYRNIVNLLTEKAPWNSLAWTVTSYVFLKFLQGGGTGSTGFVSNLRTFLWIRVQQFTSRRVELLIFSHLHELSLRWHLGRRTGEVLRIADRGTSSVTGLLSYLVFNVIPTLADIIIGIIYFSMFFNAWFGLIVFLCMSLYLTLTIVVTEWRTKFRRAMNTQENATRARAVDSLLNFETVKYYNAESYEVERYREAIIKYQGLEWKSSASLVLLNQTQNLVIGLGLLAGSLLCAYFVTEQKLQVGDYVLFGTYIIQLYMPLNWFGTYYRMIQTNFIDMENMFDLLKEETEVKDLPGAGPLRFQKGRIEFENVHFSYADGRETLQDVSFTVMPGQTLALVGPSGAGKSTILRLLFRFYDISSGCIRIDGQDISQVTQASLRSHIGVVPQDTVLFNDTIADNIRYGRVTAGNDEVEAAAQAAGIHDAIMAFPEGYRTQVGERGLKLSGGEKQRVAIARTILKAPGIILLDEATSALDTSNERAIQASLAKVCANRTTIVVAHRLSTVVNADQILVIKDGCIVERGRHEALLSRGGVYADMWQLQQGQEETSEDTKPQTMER
# MsrA inh – bovine MsrA inhibition | purified bovine MsrA, absorbance read-out | inhibition, % at 15.5 µM | 360,000 compounds, 0.75% hits | AID 651718; in the data active means inhibition above about 4.5%
# SMARCA2 conf – confirmation of SMARCA2 (BRM) function activators. shares compounds with SMARCA2 activ. MG213 cells, MMTV-luciferase with dexamethasone, luminescence, overnight; MG213 cells expressing E1A, Rb sequestered; DMSO wells 0%, reference activator 100%. activation, % at 9.1 µM. 3,500 compounds, 30% hits;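 active means activation above its plate's cutoff, the mean activation of tested wells plus 3 SD, cut at about 7.9% in these data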
# GAL4-VP16 Luc – activates GAL4-VP16 luciferase, flagging SMARCA2 activator hits. 3,500 compounds, 41% hits. activation, % at 9.1 µM. shares compounds with SMARCA2 activ. HEK293 GAL4-VP16 pG5luc reporter, luciferase luminescence; scaled: DMSO wells 0%, SAHA wells 100%;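 active means activation above the solvent-only control well mean plus 3 SD, averaged across control plates, cut at about 5.2% in these data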
# A number is an active result; - = inactive; . = not tested or not shown. A selection: hits, their analogues and other compounds. The true share with any hit is near 2.1%.
SMILES,SMARCA2 activ,bovine MsrA act,ABCB6 inh MLPCN,MsrA inh,SMARCA2 conf,GAL4-VP16 Luc
O=C(NC(=S)N1CCc2ccccc21)c1ccccc1,8.5,-,-,-,-,-
O=C1N=C(N2CCCC2)S/C1=C\c1ccccc1,-,-,-,-,.,.
CCOc1ccccc1C(c1c(C)n(C)n(-c2ccccc2)c1=O)c1c(C)n(C)n(-c2ccccc2)c1=O,-,-,-,-,.,.
Cc1[nH]c2ccccc2c1/C=N/Nc1nc2ccccc2[nH]1,21,-,-,-,9.2,-
COc1cc(-c2cc3nc(NCc4cccc(Cl)c4)ccn3n2)cc(OC)c1OC,-,-,-,-,.,.
CN(Cc1ccccc1)C(=O)c1cc(-c2ccc(Br)cc2)on1,8.1,-,-,-,-,5.3
CN(CCO)c1cccc2c1S(=O)(=O)N(Cc1cn(Cc3ccc(Cl)cc3)nn1)Cc1ccccc1O2,-,.,.,.,.,.
COc1cccc2cc(NC(=O)C3CCCCC3)c(=O)oc12,12.2,-,-,-,7.8,10.4
CCN(CC)CCn1c(NCc2nc3ccccc3n2Cc2ccccc2)nc2ccccc21,9.0,-,-,-,-,5.5
CN1C(=O)c2cc(NC(=O)C3CC3)ccc2OC[C@H]2O[C@@H](CC(=O)NC3CCC3)CC[C@@H]21,-,.,.,.,.,.
Clc1ccc(-c2csc(Nc3ccccc3)[n+]2Cc2ccco2)c(Cl)c1,9.0,-,-,-,-,6.1
O=C(Nc1cc(Cl)ccc1Oc1ccccc1)c1ccccc1F,8.9,-,-,-,-,-
COC(=O)[C@@]12C[C@@H](CC(=O)N3CCCC3)C(=O)N(Cc3cccc4ccccc34)C1=CCC(C)(C)C2,-,.,.,-,.,.
COc1cccc(/C=N/N=C(\N)c2nonc2N)c1O,8.6,-,-,-,-,12
COc1ccc(NC(=O)c2ccco2)cn1,-,-,-,-,.,.
c1ccc(N=Nc2ccc3cccccc2-3)cc1,9.6,-,-,-,14,13
CC(c1nccs1)N(C)c1nc2nonc2nc1NC1CC1 (stereo not drawn),-,-,-,-,.,.
Cn1c2c(c(=O)n(C)c1=O)C(C(F)(F)F)(C(F)(F)F)N=C(c1ccc(Cl)cc1)N2,.,-,-,.,.,.
Cc1ccccc1N/C(SCc1cccc(Br)c1)=C(/C#N)C(N)=O,9.7,-,-,-,-,-
O=C(CCCC1=NS(=O)(=O)c2ccccc2N1)N1CCN(c2ccccc2Cl)CC1,-,.,.,.,.,.
CC1CCCCN1CCCNC(=O)c1ccc2nc(N3CCCCC3)sc2c1 (stereo not drawn),17,-,-,-,9.4,9.8
CCCCCCCCN1C(=O)[C@@H](CC(=O)N2CCC(c3ccccc3)CC2)C[C@@]2(C(=O)OC)C1=C[C@H](C(C)C)O[C@@H]2C1CC1,-,.,.,.,.,.
c1cc2ccc3ccc(CN4CCOCC4)c4ccc(c1)c2c34,-,-,-,-,.,.
CC(NC(=O)CCSCc1ccccc1F)c1ccccc1 (stereo not drawn),12,-,-,-,-,-
COc1ccccc1CNC(=O)COC(=O)c1cccnc1SCC(=O)NCc1ccccc1OC,-,-,-,-,.,.
SMILES,SMARCA2 activ,bovine MsrA act,ABCB6 inh MLPCN,MsrA inh,SMARCA2 conf,GAL4-VP16 Luc
CCNC(=O)C1(C)CCN(Cc2ccccc2-c2ccccc2)C1 (stereo not drawn),-,-,-,-,.,.
CN(C(=O)COC(=O)c1ccc2c(c1)OCO2)C1CCCCC1,9.9,-,-,-,-,-
N#C/C(=C(/O)c1ccc(F)cc1)c1nc2ccccc2s1,8.8,-,-,-,-,8.9
O=C(Oc1oc(-c2ccco2)nc1C=Nc1ccccc1)c1ccoc1,-,-,-,-,.,.
CSCCCNC(=O)c1oc(=O)c2ccccc2c1-c1ccc(C)cc1,-,.,.,.,.,.
O=C(O)c1ccc(N=Nc2c(O)[nH]c3cc(Cl)ccc23)cc1,13.7,-,-,-,12.0,13.6
COc1ccc2oc(C(=O)OCC(=O)N3C(C)CCCC3C)c(C)c2c1 (stereo not drawn),-,-,-,-,.,.
CCOC(=O)c1sc(NC(=O)CCN2CCN(C)CC2)c(C(=O)OCC)c1C,8.4,-,-,-,-,-
Cc1oc2cc(O)ccc2c(=O)c1N1C(=O)c2ccccc2C1=O,-,-,-,-,.,.
COC(=O)c1ccc(NCc2cc(O)ccc2O)cc1O,8.5,-,-,-,-,-
CO[C@H]1CN(C)C(=O)c2cc(NC(=O)C3CCOCC3)ccc2OC[C@H](C)N(Cc2nccs2)C[C@H]1C,-,.,.,-,.,.
CCCC(=O)Nc1ccc(-c2csc(NNC(C)=O)n2)cc1,12.4,-,-,-,-,-
COC(=O)c1c(-c2ccccc2)[nH]c(-c2nccc3ccccc23)c1C(=O)OC,8.4,-,-,-,-,-
N/C(=N\OC(=O)c1cccs1)c1ccccc1,18,-,-,-,12,6.8
Cn1c(CCC(=O)O)nc2cc(S(=O)(=O)N3CCCC3)ccc21,-,-,-,-,.,.
Cc1ccc(-c2cn(-c3ccccc3)c(SCC(N)=O)n2)cc1C,9.8,-,-,-,-,6.6
O=C(CCl)NCCCCCCCCCNC(=O)CCl,8.8,-,-,-,-,-
CCOc1ccc(/C=N/N(C)c2ccccc2)cc1OC,8.5,-,-,-,8.1,11.7
O=C(CNC(=O)c1ccccc1)OCc1nc2ccccc2s1,14,-,-,-,-,6.3
O=C(O)c1ccc(N=Nc2c(O)[nH]c3ccc(Br)cc23)cc1,-,-,-,-,.,.
O=S1(=O)CC(N2CCCCC2)CN1CCc1ccccc1 (stereo not drawn),-,-,-,-,.,.
Cc1ccc(-c2nc(C#N)c(NCC3CCCO3)o2)cc1 (stereo not drawn),-,-,-,-,.,.
O=C(N/N=C/C(Br)=C\c1ccccc1)c1n[nH]c2c1CCC2,8.4,-,-,-,11,21
Cc1cc(-c2ccc(Br)s2)nc(-n2cccc2)n1,11.8,-,-,-,-,-
CCC(O)(CC)C(=O)NN(C(=O)CCl)c1ccccc1,8.7,-,-,-,-,-
SMILES,SMARCA2 activ,bovine MsrA act,ABCB6 inh MLPCN,MsrA inh,SMARCA2 conf,GAL4-VP16 Luc
O=C(CSc1nnc(Cc2ccccc2)o1)NCCc1ccccc1,8.2,-,-,-,-,-
O=C(Nc1ccc(-c2csc(-c3ccccc3)n2)cc1)c1ccccc1Cl,-,-,-,-,.,.
Cc1noc(C)c1C(=O)NCCc1ccccc1,9.7,-,-,-,-,-
O=C(Nc1c(-c2ccc(C(F)(F)F)cc2)nc2ncccn12)C1CC1,-,.,.,.,.,.
Cc1ccc2c(c1)C1CN(C)CCC1N2C(=O)COc1ccc(N(C)C(=O)c2ccccc2)cc1 (stereo not drawn),-,-,-,-,.,.
CCCN1C(=O)c2cc(C(=O)Nc3ccc(OC)c(OC)c3)ccc2C1Nc1ccc(OC)c(OC)c1 (stereo not drawn),-,-,-,-,.,.
Cc1ccc(C(=O)CNc2ccc(Cl)cc2)cc1,13,-,-,-,12,-

# High-throughput results deposited in PubChem by several laboratories.
